According to PubChem BioAssay (NCATS):
Results filed as inconclusive are left out. The source made the active and inactive calls. Unless noted, calls follow the shape of the dose curve; as a rule, active = well fitted curve in the direction sought with a large enough effect; inconclusive = small, poorly fitted or top-dose-only effect, or another doubt; inactive = no such curve, though single readings can be large; an effect the other way counts as inactive or inconclusive.

Assays:
[1] = target: Lysosomal acid glucosylceramidase (Homo sapiens) (UniProt P04062); assay: Glucocerebrosidase-p2 (AID 348; in the data active = potency below about 10 µM; also: potency is read from the fitted curve at half-maximal effect); settings: purified GBA, blue fluorogenic substrate, 40 min
Summary of the method: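 Normal human glucocerebrosidase (0.2 nM) with blue fluorogenic substrate (80 uM final) in citrate/phosphate pH 5.9 with 10mM sodium taurocholate, 0.01% tween-20; 40 min RT, NaOH/glycine stop; fluorescence Ex 365/Em 440; AC50 from a titration from 0.6 nM upwards.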

[2] = AP1 Signaling Pathway (AID 357; active = well fitted curve in either direction with a large enough effect, not every such curve was filed as active; also: % is scaled to controls: 0 for no effect and ±100 for the full control effect); settings: ME-180 AP-1-bla reporter, EGF-induced, beta-lactamase ratio, 5 h; at 7.69 µM (top of the series) unless noted
Summary of the method: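 AP-1-bla ME-180 cells with beta-lactamase reporter under AP-1 response element, stimulated with EC50 EGF; compounds titrated, 5 hours at 37 degrees Celsius. CCF4 read at 460/530 nm ratio; positive and negative modulators judged by AC50.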

[3] = target: Cytochrome P450 1A2 (Homo sapiens) (UniProt P05177); assay: p450-cyp1a2 (AID 410; calls by dose curve; also: potency is read from the fitted curve at half-maximal effect); settings: recombinant CYP1A2, luciferin-ME demethylation, luminescence; series mostly up to 57 µM
Summary of the method: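 O-Demethylation of luciferin 6' methyl ether by human CYP1A2 is monitored as luciferase luminescence. Substrate sits at Km (100uM); enzyme is 20nM. Values are scaled to 57 uM furafylline as maximal inhibition.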

[4] = NFAT Signaling Pathway (AID 444; active = well fitted curve in either direction with a large enough effect, not every such curve was filed as active;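 also: carbachol stimulus at about its EC50 of 1 µM final; % is scaled to controls: 0 for no effect and ±100 for the full control effect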); settings: Jurkat NFAT-bla M1, carbachol, beta-lactamase ratio, 5 h; at 7.69 µM (top of the series) unless noted
Summary of the method: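 Jurkat cells carrying an NFAT-driven β-lactamase reporter and co-transfected muscarinic M1 receptor were treated with compound plus carbachol (1 uM final, an EC50 level) for 5 h at 37 °C. CCF4 loading followed for 1 h at RT; 460/530 nm ratio gave %activity.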

[5] = Stat Signaling Pathway (AID 446; active = well fitted curve in either direction with a large enough effect, not every such curve was filed as active;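 also: ME-180 cervical cancer cells given 40 pM IL-6 alongside compound; SIE-controlled beta-lactamase reporter measured as 460/530 nm FRET emission ratio; % is scaled to controls: 0 for no effect and ±100 for the full control effect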); settings: ME-180 (cervical carcinoma) SIE beta-lactamase reporter, IL-6 stimulated, 5 h; at 7.69 µM (top of the series) unless noted
Summary of the method: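 Normalization used AC90 stimulation (300 pM IL-6) and AC90 inhibition (125 nM pan-JAK inhibitor at 40 pM IL-6). The underlying signal is SIE-driven beta-lactamase in ME-180 cells after 5 h IL-6 exposure with compound.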

[6] = target: Glucocorticoid receptor (Homo sapiens) (UniProt P04150); assay: GR-GFP Redistribution (AID 450;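 active = compounds whose dose series gives a full or clear partial fitted curve of increased nuclear translocation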; also: potency is read from the fitted curve at half-maximal effect); settings: U2OS GR-GFP nuclear translocation, laser cytometry, 2 h
[7] = target: Glucocorticoid receptor (Homo sapiens) (UniProt P04150); assay: GR-EFC Redistribution (AID 451; calls by dose curve; also: potency is read from the fitted curve at half-maximal effect); settings: CHO-K1 GR-EFC translocation, beta-gal luminescence, 2 h
Summary of the method: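 CHO-K1 cells stably expressing nuclear-localized β-gal enzyme acceptor and GR fused C-terminally to the enzyme donor fragment; ligand-driven nuclear translocation restores β-gal by complementation. Compounds titrated up to 46 uM final, 2 h at 37 °C; luminescence read.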

[8] = target: Mitogen-activated protein kinase 10 (Mus musculus) (UniProt Q61831); assay: JNK3 AlphaScreen Assay (AID 530; active = well fitted curve in either direction with a large enough effect, not every such curve was filed as active;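 also: kinase came from lysate of stimulated human HepG2 cells; signal reports phosphorylation of biotinylated GST-cJun 1-79 at Ser73 with 10 µM ATP; % is scaled to controls: 0 for no effect and ±100 for the full control effect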); settings: JNK3 lysate, c-Jun phosphorylation; series mostly up to 57.1 µM
Summary of the method: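 Phosphorylation of biotinylated GST-cJun(1-79) at Ser73 is measured by AlphaScreen proximity luminescence. Enzyme is JNK3 in HepG2 lysates activated with interleukin-1beta and tumor necrosis factor alpha; ATP is 10 uM final.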

[9] = qHTS Assay for Lipid Storage Modulators (AID 1519; calls by dose curve); settings: Drosophila S3 cells, BODIPY lipid droplet/cell ratio, laser cytometry, cells loaded with oleic acid; for activity change, negative = inhibition: at 57.5 µM (top of the series)
Summary of the method: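 Cells seeded at 5,000 per well were treated with compounds over a concentration series and loaded with oleic acid (400 uM, as added). Lipid droplet fluorescence (488 nm excitation, 500-530 nm channel) was read by laser-scanning cytometry and normalized to 20 uM Triacsin C.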

[10] = target: Dual specificity protein kinase CLK4 (Homo sapiens) (UniProt Q9HAZ1); assay: qHTS Assay for Inhibitors of CDC-like Kinase 4 (Kinase-Glo Assay) (AID 1770); settings: recombinant Clk4, Kinase-Glo ATP depletion luminescence; series mostly up to 66.7 µM; also: % is scaled to controls: 0 for no effect and ±100 for the full control effect; nearly all actives have a fitted effect of over 65% in size
Summary of the method: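 Inhibition was judged from remaining ATP, measured by Ultra-Glo luciferase bioluminescence after Clk4 (25 nM) had acted on RS peptide at 1 uM ATP for 4.5 hours, room temperature.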

[11] = target: Dual specificity protein kinase CLK4 (Homo sapiens) (UniProt Q9HAZ1); assay: qHTS Assay for Inhibitors of CDC-like Kinase 4 (ADP-Glo Assay) (AID 1771); settings: recombinant CLK4, ADP-Glo luminescence; series mostly up to 80 µM; also: % is scaled to controls: 0 for no effect and ±100 for the full control effect; nearly all actives have a fitted effect of over 70% in size
Summary of the method: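 Compounds are pin-transferred onto substrate mix (100 uM RS peptide, 1 uM ATP), then 25 nM Clk4 is added. After 1 hr at room temperature, ADP-Glo reagent runs 45 min, detection reagent 30 min, then luminescence is read.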

[12] = target: Dual specificity protein kinase CLK4 (Homo sapiens) (UniProt Q9HAZ1); assay: qHTS Assay for Inhibitors of CDC-like Kinase 4 (ADP-FP Assay) (AID 1795); settings: Transcreener ADP fluorescence polarization; series mostly up to 50 µM;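 also: recombinant human CLK4 phosphorylating RS repeat peptide at 1 µM ATP; % is scaled to controls: 0 for no effect and ±100 for the full control effect; nearly all actives have a fitted effect of over 60% in size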
Summary of the method: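 Inhibition of ADP formation by 6.25 nM Clk4 is measured using 1 uM ATP and 100 uM RS repeat peptide over one hour. Produced ADP displaces a fluorescent tracer from antibody, lowering polarization.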

[13] = target: Ubiquitin carboxyl-terminal hydrolase 1 (Homo sapiens) (UniProt O94782); assay: Inhibitors of USP1/UAF1: Pilot qHTS (AID 504865); settings: purified USP1/UAF1, Ub-rhodamine cleavage fluorescence; series mostly up to 54.9 µM;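 also: rhodamine fluorescence freed from ubiquitin-rhodamine substrate followed over time; top concentration of the series differs between compounds; % is scaled to controls: 0 for no effect and ±100 for the full control effect; nearly all actives have a fitted effect of over 35% in size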
Summary of the method: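 Kinetic fluorescence assay: 1nM USP1/UAF1, 15 min compound preincubation, then 150nM Ub-Rho; 480/540 nm.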

[14] = Primary qHTS for small molecule stabilizers of the endoplasmic reticulum resident proteome: Secreted ER Calcium Modulated Protein (SERCaMP) assay (AID 1508630); settings: SH-SY5Y GLuc-SERCaMP (Gaussia luciferase released on ER calcium loss) secretion, thapsigargin, luminescence; series mostly up to 38.4 µM; also: % is scaled to controls: 0 for no effect and ±100 for the full control effect
Summary of the method: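 The SH-SY5Y reporter protocol was run at 3 concentrations up to 38.3 uM (primary) or 11 concentrations (follow-up): 16 h compound, 100 nM thapsigargin for 4 h, then extracellular luciferase luminescence.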

[15] = target: 3',5'-cyclic-AMP phosphodiesterase 4B (Homo sapiens) (UniProt Q07343); assay: qHTS Assay for Inhibitors of PDE-IV (AID 607; active = well fitted activation curve with a large enough effect in the main read-out, with a control signal flat, not every such curve was filed as active; also: % of control where 0% means no effect); settings: HEK293 ACTOne CNG channel cells, membrane potential fluorescence; series mostly up to 22.9 µM
Summary of the method: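 HEK293 ACTOne cells with CNG channel (1000/well), endogenous PDE4; membrane potential dye, compounds up to 22.9 uM final. Fluorescence Ex 535/Em 590; RO 20-1724 (100 uM final) as reference.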

[16] = target: Cytochrome P450 3A4 (Homo sapiens) (UniProt P08684); assay: qHTS Assay for Activators of Cytochrome P450 3A4 (AID 885); settings: recombinant CYP3A4, Luciferin-PPXE luminescence, 60 min; series mostly up to 57.1 µM; also: nearly all actives have a fitted effect of over 65% in size
Summary of the method: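 Human CYP3A4 dealkylates Luciferin-PPXE to luciferin, which luciferase detection converts to light. Substrate was at its KM (25uM), buffer 200mM KPO4, reaction 60 min at RT.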

[17] = target: Rap guanine nucleotide exchange factor 3 (Homo sapiens) (UniProt O95398); assay: Confirmatory qHTS for antagonist of cAMP-regulated guanine nucleotide exchange factor 3 (EPAC1) (AID 1645880); settings: EPAC1 Rap1B-BODIPY-GDP exchange, fluorescence; series mostly up to 115 µM;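 also: plate controls were DMSO only for no effect and full effect of the ATA control for full effect; nearly all actives have a fitted effect of over 55% in size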
Summary of the method: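 Released BODIPY-GDP fluoresces less than Rap1-bound BODIPY-GDP; the signal is followed at 480/540 nm at 5-min intervals over 30 min, after 5 min at room temperature. Reactions contain 100 nM EPAC1, 250 nM RAP1B-BODIPY-GDP and 50 uM GDP; results are normalized to ATA and DMSO.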

[18] = target: Rap guanine nucleotide exchange factor 4 (Homo sapiens) (UniProt Q8WZA2); assay: Confirmatory qHTS for antagonist of cAMP-regulated guanine nucleotide exchange factor 4 (EPAC2) (AID 1645885); settings: EPAC2 Rap1B-BODIPY-GDP exchange fluorescence, biochemical; series mostly up to 114 µM; also: % is scaled to controls: 0 for no effect and ±100 for the full control effect; nearly all actives have a fitted effect of over 25% in size
[19] = measured here: cell count channel max response
[20] = measured here: lipid channel max response

Chain of Glucocorticoid receptor (Homo sapiens) (P04150 whole entry, looked up, the tested form may be a part): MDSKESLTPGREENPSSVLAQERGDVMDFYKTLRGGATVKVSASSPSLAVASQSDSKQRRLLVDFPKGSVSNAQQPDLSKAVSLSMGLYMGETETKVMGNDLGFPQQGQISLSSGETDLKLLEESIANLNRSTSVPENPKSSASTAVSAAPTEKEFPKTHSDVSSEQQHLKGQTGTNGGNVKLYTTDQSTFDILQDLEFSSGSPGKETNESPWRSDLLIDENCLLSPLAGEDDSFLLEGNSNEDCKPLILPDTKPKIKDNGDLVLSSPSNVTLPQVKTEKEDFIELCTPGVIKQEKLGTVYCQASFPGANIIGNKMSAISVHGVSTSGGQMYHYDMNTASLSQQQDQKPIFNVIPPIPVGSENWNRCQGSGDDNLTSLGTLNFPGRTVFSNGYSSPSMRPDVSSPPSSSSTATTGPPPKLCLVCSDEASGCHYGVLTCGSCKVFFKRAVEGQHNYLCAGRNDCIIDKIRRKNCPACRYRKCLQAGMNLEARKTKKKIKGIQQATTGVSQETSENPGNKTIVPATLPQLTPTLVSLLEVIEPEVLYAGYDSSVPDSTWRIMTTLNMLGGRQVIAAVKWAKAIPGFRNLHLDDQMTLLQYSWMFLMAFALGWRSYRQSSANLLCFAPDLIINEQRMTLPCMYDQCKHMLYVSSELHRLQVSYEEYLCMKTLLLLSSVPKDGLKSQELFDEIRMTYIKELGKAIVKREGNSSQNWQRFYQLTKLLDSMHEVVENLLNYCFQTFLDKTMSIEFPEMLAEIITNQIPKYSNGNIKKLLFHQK
Chain of Ubiquitin carboxyl-terminal hydrolase 1 (Homo sapiens) (O94782 whole entry, looked up): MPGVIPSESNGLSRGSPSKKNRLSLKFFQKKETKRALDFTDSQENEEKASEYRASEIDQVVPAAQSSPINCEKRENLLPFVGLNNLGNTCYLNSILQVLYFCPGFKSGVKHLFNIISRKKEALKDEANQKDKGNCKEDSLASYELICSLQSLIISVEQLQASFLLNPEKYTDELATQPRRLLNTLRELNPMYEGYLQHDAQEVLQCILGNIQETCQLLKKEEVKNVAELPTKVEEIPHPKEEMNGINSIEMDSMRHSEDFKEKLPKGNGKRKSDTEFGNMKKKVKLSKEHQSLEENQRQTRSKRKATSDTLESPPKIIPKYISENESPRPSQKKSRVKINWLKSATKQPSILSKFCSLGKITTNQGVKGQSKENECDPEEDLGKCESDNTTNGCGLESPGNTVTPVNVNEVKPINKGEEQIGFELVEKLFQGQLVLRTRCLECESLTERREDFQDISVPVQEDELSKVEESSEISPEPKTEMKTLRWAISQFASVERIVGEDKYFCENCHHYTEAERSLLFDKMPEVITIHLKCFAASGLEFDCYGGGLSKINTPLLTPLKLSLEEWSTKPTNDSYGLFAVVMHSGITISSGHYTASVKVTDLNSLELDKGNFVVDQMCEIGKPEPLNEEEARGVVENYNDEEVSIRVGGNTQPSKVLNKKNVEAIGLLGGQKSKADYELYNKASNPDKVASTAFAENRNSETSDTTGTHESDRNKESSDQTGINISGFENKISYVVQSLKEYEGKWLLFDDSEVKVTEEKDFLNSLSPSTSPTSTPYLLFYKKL
Chain of Cytochrome P450 1A2 (Homo sapiens) (P05177 whole entry, looked up): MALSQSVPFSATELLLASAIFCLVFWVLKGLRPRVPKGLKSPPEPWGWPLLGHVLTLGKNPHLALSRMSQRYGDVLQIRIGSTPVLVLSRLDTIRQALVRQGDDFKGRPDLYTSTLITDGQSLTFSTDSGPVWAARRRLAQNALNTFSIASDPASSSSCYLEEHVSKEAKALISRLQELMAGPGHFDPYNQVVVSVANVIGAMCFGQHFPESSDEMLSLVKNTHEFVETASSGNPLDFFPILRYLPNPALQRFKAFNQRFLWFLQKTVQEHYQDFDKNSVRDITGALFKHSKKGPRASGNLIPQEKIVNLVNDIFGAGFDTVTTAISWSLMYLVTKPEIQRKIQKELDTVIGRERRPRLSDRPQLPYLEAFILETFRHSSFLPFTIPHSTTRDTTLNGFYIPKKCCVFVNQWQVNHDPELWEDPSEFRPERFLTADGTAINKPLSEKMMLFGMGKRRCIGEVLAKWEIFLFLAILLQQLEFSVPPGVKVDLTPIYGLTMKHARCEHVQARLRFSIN
Chain of 3',5'-cyclic-AMP phosphodiesterase 4B (Homo sapiens) (Q07343 whole entry, looked up): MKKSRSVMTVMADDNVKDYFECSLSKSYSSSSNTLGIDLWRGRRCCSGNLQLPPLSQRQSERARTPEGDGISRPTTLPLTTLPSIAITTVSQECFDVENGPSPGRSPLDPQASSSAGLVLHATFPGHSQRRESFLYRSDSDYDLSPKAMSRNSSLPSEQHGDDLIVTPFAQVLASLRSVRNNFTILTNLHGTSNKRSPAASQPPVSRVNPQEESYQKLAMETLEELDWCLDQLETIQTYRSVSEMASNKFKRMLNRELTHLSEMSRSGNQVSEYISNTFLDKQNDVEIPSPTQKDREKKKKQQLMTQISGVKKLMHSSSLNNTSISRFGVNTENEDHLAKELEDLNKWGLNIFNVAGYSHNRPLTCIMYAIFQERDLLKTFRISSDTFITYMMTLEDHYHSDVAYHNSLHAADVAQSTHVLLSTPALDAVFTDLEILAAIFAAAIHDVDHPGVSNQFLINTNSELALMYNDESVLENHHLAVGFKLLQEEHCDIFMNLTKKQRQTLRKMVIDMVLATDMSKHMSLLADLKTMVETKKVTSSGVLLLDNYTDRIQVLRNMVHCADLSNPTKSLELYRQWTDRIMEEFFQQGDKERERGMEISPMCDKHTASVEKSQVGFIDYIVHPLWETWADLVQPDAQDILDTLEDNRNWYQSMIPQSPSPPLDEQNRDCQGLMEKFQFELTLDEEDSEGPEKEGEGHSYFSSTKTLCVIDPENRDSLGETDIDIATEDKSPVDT
Chain of Dual specificity protein kinase CLK4 (Homo sapiens) (Q9HAZ1 whole entry, looked up): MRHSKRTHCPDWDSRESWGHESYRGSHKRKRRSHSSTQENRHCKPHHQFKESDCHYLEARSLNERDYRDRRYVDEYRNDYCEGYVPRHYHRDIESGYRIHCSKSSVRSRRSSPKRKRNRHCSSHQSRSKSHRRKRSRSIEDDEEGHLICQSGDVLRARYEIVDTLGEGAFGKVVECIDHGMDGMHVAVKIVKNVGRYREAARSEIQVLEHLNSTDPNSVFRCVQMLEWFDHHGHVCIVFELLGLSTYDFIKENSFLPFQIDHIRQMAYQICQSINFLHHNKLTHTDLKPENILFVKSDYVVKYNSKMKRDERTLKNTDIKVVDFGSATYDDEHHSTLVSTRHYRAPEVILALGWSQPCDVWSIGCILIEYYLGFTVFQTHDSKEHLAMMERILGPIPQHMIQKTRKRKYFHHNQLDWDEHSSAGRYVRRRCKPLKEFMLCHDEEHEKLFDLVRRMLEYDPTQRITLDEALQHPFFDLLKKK
Chain of Lysosomal acid glucosylceramidase (Homo sapiens) (P04062 whole entry, looked up): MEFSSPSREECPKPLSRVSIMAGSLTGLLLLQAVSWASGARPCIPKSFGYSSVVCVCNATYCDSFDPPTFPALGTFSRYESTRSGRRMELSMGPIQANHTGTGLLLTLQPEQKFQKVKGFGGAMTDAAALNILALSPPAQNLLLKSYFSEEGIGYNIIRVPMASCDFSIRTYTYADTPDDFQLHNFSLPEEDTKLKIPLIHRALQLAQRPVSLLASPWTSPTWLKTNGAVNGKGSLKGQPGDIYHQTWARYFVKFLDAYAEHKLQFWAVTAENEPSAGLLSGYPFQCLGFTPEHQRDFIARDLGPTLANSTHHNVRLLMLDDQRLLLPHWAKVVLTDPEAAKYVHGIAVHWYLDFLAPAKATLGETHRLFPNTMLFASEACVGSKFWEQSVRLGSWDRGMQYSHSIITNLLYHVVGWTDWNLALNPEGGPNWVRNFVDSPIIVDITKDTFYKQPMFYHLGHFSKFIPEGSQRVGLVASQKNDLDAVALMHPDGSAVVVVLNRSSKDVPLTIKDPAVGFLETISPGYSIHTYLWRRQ
Chain of Cytochrome P450 3A4 (Homo sapiens) (P08684 whole entry, looked up): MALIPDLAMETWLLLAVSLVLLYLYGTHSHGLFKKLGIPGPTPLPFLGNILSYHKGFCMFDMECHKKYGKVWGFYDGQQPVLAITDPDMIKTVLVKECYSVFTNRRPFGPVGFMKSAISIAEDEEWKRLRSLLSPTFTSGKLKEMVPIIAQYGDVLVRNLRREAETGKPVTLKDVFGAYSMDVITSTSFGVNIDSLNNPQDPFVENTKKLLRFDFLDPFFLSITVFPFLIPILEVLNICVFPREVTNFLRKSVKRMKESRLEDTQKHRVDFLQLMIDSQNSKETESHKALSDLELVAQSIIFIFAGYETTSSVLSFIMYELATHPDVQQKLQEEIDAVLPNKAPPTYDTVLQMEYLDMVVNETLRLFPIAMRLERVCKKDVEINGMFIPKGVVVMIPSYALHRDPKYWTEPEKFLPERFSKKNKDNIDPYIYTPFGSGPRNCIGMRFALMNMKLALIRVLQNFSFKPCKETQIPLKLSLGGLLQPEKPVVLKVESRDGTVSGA

Compound	Potency [1]	activity change, negative = inhibition [2]	Potency [3]	activity change, negative = inhibition [4]	activity, negative = inhibition [5]	Potency [6]	Potency [7]	outcome [8]	activity change, negative = inhibition [9]	max response [9, 19]	max response [9, 20]	Potency [10]	Potency [11]	Potency [12]	Potency [13]	Potency [14]	Potency [15]	Potency [16]	Potency [17]	Potency [18]
Cc1cnc(CNc2ccnc(-c3ccccc3C(F)(F)F)n2)cn1	> 11.4 µM (inactive)	2.04% (inactive)	15.8 µM (active)	0.146% (inactive)	2.4% (inactive)	> 46 µM (inactive)	> 46 µM (inactive)	inactive	8.15% (inactive)	12.9%	20.7%	inactive	inactive	inactive	inactive	inactive				
N#CCCn1c(=O)c(-c2ccc(Cl)cc2)nc2cnc(Oc3ccccc3)nc21	> 11.4 µM (inactive)	-26.3% (inactive)	0.501 µM (active)	-9.95% (inactive)	-6.74% (inactive)	> 9.22 µM (inactive)	> 46 µM (inactive)	inactive	4.78% (inactive)	19.6%	24.2%	inactive	inactive	inactive	inactive	inactive	inactive			
N#Cc1cccc(-c2nc3cnc(N4CCOCC4)nc3n(C[C@H]3CCCO3)c2=O)c1	> 11.4 µM (inactive)	-1.16% (inactive)	0.794 µM (active)	1.23% (inactive)	6.63% (inactive)	> 9.22 µM (inactive)	> 46 µM (inactive)	inactive	4.04% (inactive)	10%	11.4%	inactive	inactive	inactive	inactive	inactive	inactive			
Cc1nc2cnc(N(C)C)nc2n(CCC#N)c1=O	> 11.4 µM (inactive)	-8.9% (inactive)	10 µM (active)	-13.7% (inactive)	-1.16% (inactive)	> 9.22 µM (inactive)	> 46 µM (inactive)	inactive	2.74% (inactive)	4.56%	5.95%	inactive	inactive	inactive	inactive	inactive	inactive			
CN(C)c1ncc2nc(-c3cccs3)c(=O)n(C[C@H]3CCCO3)c2n1	> 11.4 µM (inactive)	-15.4% (inactive)	1.58 µM (active)	12.3% (inactive)	1.25% (inactive)	> 9.22 µM (inactive)	> 46 µM (inactive)	inactive	4.26% (inactive)	14.9%	17.7%	inactive	inactive	inactive	inactive	inactive		inactive	inactive	inactive
